The values below come from PubChem BioAssay (NCATS).

Each structure is given as a SMILES string. Inconclusive results are not listed. A number with no mark means an inactive call. The source made the active and inactive calls. Calls come from the whole dose curve; as a rule, active = well fitted activation curve with a large enough effect; inconclusive = small, poorly fitted or top-dose-only effect; inactive = flat fitted curve, though single readings scatter. Square brackets hold non-standard residues; d marks the D form. Peptide text beside a SMILES is read from it. ξ: configuration not given here. ξL = CC(C)CC(N)C(=O)O

This experiment is described as follows: HEK293 12hr Apoptosis Induction qHTS against the NCATS CANVASS Library (AID 1347361). Note: 0% is about no effect. The note with it: HEK293 caspase-3/7 Caspase-Glo luminescence; series mostly up to 46.1 µM. From the text: Natural products and their derivatives continue to be wellsprings of nascent therapeutic potential. However, many laboratories have limited resources for biological evaluation, leaving their previously isolated or synthesized compounds largely or completely untested. To address this issue, the Canvass library of natural products was assembled (https://tripod.nih.gov/canvass), in collaboration with academic and industry researchers, for quantitative high-throughput screening (qHTS) across a diverse set of cell-based and biochemical assays. The pure (>85% purity by liquid chromatography/mass spectrometry [LC/MS]) Canvass library of 346 natural products were submitted by 45 academic laboratories and companies around the world. We collected pure natural products to circumvent deconvolution and structure elucidation due to time and resource limitations. The library was formatted into 1536-well plates and evaluated in 50 qHTS (in an 11-pnt concentration series) bioassays with broad scope of disease-relevant mechanisms. The resulting data set from 50 different assays was then systematically analyzed to identify overall trends and specific natural products with interesting biological activities. Reported herein are the results of each individual qHTS and their corresponding assay protocol. The Caspase-Glo (R) (Promega) is a homogeneous, luminescent assay that measures caspase activity. The detection substrate contains tetrapeptide sequence DEVD in an "add-mix-measure" format. The reagent generates a luminescent signal produced by a thermostable luciferase. The luminescence is proportional to the amount of caspase activity in the assay reaction. National Center for Advancing Translational Sciences (NCATS), Rockville, MD National Institute of Health (NIH), Bethesda, Maryland
Cancer Cell Apoptosis Assay 1. In a 1536 well, white solid bottom tissue culture plates (Corning 7494), HEK293 cancer cells in DMEM + 10% FBS + 1% P/S media were dispensed in each well at a final concentration of 500 cells / well (5uL volume) using the Multidrop Combi (Thermo Fisher Scientific) dispenser. 2. Compounds were pin transferred (~23nL volume) via Wako Pin-tool (Wako Automation, Richmond VA) equipped with a 1536 pin head. The assay plates were treated with compounds in a concentration series with a final concentration range of […] to 103uM. 3. Doxorubicin was used as a control in a 16pnt titration (1mM; 1:2 dilution; 16-points; n = 2; column 3, rows 1 - 32) and was pin transferred via Wako Pin-tool equipped with a 1536 pin head. The final concentration range of doxorubicin is 0.1nM - 4uM. 4. The assay plates were incubated for 12 hours at 37 degrees C/5% CO2/95% Rh. 5. 3uL Caspase-Glo 3/7 (R) (Promega) detection reagent was then added to the assay plates (columns 2 - 48, rows 1 - 32) and incubated at room temperature, covered from light, for 15 min. 6. Luminescence signal was acquired via the ViewLux plate reader (PerkinElmer) using a clear filter, 20 second exposure, and 2x binning settings.
(qHTS replaces the single test concentration by a dilution series.)
Turning to `CC[C@H](O)CCCCC[C@@H]1NC(=O)[C@H]2CCCCN2C(=O)[C@H]([C@H](C)CC)NC(=O)[C@H](Cc2cn(OC)c3ccccc23)NC1=O`, the outcome was inactive.

As for `C=CC(CCCCC)C1C(=O)NC(=O)C1C(=O)C1C(/C=C/C)C=CC2CC(C(=O)O)CC(C)C21` (stereo not given), the outcome was inactive. On to `C=C[C@@](C)(O)CC[C@@H]1[C@@]2(C)CCCC(C)(C)[C@@H]2CC[C@@]1(C)O`, for which the call was inactive. Take `C=C1CC[C@@H](O[C@H]2C[C@@](O)([C@H](C)NC(=O)c3[nH]c(C)c(Cl)c3Cl)[C@H](O)[C@@H](C)O2)[C@@H]2C=C[C@H](C)C(/C(O)=C3/C(=O)[C@H](C(C)C)N([C@@H]4O[C@H](C)[C@H](OC(N)=O)[C@H](OC(C)=O)[C@@H]4OC)C3=O)[C@@H]12` (stereo not given in full): the molecule was classed as inactive.

Take `O=C1CC(c2ccc(O)cc2)Oc2ccccc21` (stereo not given): the call was inactive. In the case of `C[C@@]12CCC[C@@](C)(C(=O)OP(=O)(O)OC[C@H]3O[C@@H](n4cnc5c(N)ncnc54)[C@H](O)[C@@H]3O)[C@H]1C[C@@H](O)[C@@]13C[C@@H](CC[C@@H]21)[C@](C)(O)C3`, the molecule was called inactive. Regarding `CN1CC[C@@]23c4ccccc4N[C@@H]1[C@@]21CCN(C)[C@@H]3Nc2ccccc21`, the outcome was inactive. In the case of `CCC(=O)N[C@@H](C[C@H](C)C(Cl)(Cl)Cl)C(=O)N1C(=O)C=C(OC)[C@@H]1CC(C)C`, the molecule was called inactive.

Take `COC1C(C)OC(OCC23C[C@@H]4[C@H](C)CC[C@H]4C4(C=O)CC2C=C(C(C)C)C34C(=O)O)[C@@H](O)[C@H]1O` (stereo not given in full): the result was inactive. With `C[C@]12CCC[C@](C)(C(=O)O)[C@@H]1CC[C@@]1(C)c3cocc3CC[C@H]21`, the molecule was classed as inactive. On the same count and under the same terms, as for `CC1=C2CC[C@]3(C)[C@H](CC=C4[C@@H]5CC(C)(C)CC[C@@H]5C(=O)[C@H](O)[C@]43C)[C@@]2(C)C=C(O)C1=O`, the entry is “inactive”. On the same count and under the same terms, the value for `COc1cc2c(cc1OC)[C@@H](c1ccc3c(c1)OCO3)C(C)[C@@H](C)C2=O` (stereo not given in full) was “inactive”; that for `C/C=C(/C)c1c(Cl)c(OC)c(C)c2c1Oc1c(Cl)c(O)c(Cl)c(C)c1C(=O)O2` was “inactive”; that for `CC[C@@H]1C[C@@]2(CC)OC(=O)[C@@]3(CC)[C@H](CC)[C@@H]1[C@@H]23` was “inactive”. Still for that read-out and setting: as for `O=Cc1ccc2n1C[C@]1(OC2)O[C@H](CO)[C@@H](O)[C@@H]1O`, the entry is “inactive”; as for `C/C=C(/CO)C(=O)O[C@@H]1[C@H](O)[C@@H](C(=O)OC)O[C@@H]2C[C@H]3OC(n4cnc5c(N)ncnc54)[C@H](OC)[C@H]3O[C@@]12O` (stereo not given in full), “inactive”. For the molecule `C[C@H]1C=C[C@H]2CCCC[C@@H]2[C@H]1C(=O)[C@H]1CC2=C(C(=O)O)CCN2C1=O`, the molecule was classed as inactive.

On to `CC[C@@H](C)[C@H]1NC(=O)C(CC(C)C)NC(=O)[C@@H](CC(C)C)NC(=O)[C@H](Cc2c[nH]c3ccccc23)NC(=O)CNC(=O)[C@@H](CC(N)=O)NC1=O` (stereo partly drawn) (cyclo(GW[dL][ξL][dI][dN])), for which the molecule was called inactive. Same read-out and setting: as for `O=C1CCC(=O)N(O)CCCCCNC(=O)CCC(=O)N(O)CCCCCNC(=O)CCC(=O)N(O)CCCCCN1`, the entry is “inactive”. On the same count and under the same terms, as for `C/C(=C\[C@@H](C)CC/C=C/CC/C=C/C(=O)O)[C@@H](O)[C@H](C)C(=O)CCCC1CC(=O)NC(=O)C1`, the entry is “inactive”.

In the case of `CC(C)[C@@H]1CC(=O)c2coc3c2[C@H]1C[C@@H](C)C3=O`, the molecule was classed as inactive.

For `COc1ccc2[nH]c3c(c2c1)CCN1C[C@H]2C[C@@H](OC(=O)c4cc(OC)c(OC)c(OC)c4)[C@H](OC)[C@@H](OC)[C@H]2C[C@H]31`, the result was inactive.

Regarding `COc1ccc(-c2oc3cc(OC)cc(OC)c3c(=O)c2O)cc1`, the molecule was called inactive. In the case of `C/C(=C\CC[C@@H](C)[C@H]1CC[C@]2(C)C3=CCC4C(C)(C)[C@@H](O)C[C@@H](O)[C@]4(C)C3[C@H](O)C[C@@]12C)CO` (stereo not given in full), the call was inactive.

As for `O=C1CC2OCC=C3CN4C5CC3C2[C@@H]2N1c1ccccc1[C@]52C[C@@H]4C1=C[C@H]2C3CC4N(CC[C@@]45c4ccccc4N(C1=O)[C@@H]25)C/C3=C/CO` (stereo not given in full), the molecule was called inactive.

In the case of `C[C@@]12C[C@@H](C[C@@H]3C(=O)O[C@@H](c4ccoc4)[C@H](OC(=O)c4ccccc4)[C@@H]31)OC2=O`, the outcome was inactive. Regarding `C[C@H](c1cnc(N)[nH]1)c1ccc(O)c2[nH]cc(-c3cnc(-c4c[nH]c5ccccc45)c(=O)[nH]3)c12`, the outcome was inactive. Consider `COc1cc(O)c(C(=O)[C@@H]2[C@H](CC=C(C)C)C(C)=CC[C@H]2c2ccccc2)c(O)c1`, for which the molecule was called inactive.

As for `Cc1cc(O)cc2c1C(=O)c1c(O)cc(O)cc1C2=O`, the molecule was classed as inactive. The same measure, in the same setting: as for `COc1cc([C@@H]2c3cc4c(cc3C[C@@]3(O[C@@H]5O[C@H](CO)[C@@H](O)[C@H](O)[C@H]5O)COC(=O)[C@H]23)OCO4)cc(OC)c1OC`, the entry is “inactive”; as for `CC1=C(C)C(=O)OC(C(C)C2(O)CCC3C4C5OC5C5(O)CC=CC(=O)C5(C)C4CCC32C)C1` (stereo not given), “inactive”. Still for that read-out and setting: as for `COc1ccc([C@@H]2c3cc4c(cc3C(=O)C(C)C2C)OCO4)cc1OC` (stereo not given in full), the entry is “inactive”. Regarding `COc1cc(C2OCC3C(c4ccc(O)c(OC)c4)OCC23)ccc1O` (stereo not given), the caspase activation was 3.13% [at 9.19 µM]. With `COc1cc2oc3ccccc3c(=O)c2cc1OC`, the outcome was inactive.

Consider `C=C1C[C@H]2O[C@@H]3[C@@H]4[C@H](CC[C@@](C)(O)[C@@H]42)[C@H](C)COC3(C)[C@@H](OC(=O)CCCCCCC)C[C@H]1O` (stereo not given in full), for which the molecule was classed as inactive. Same read-out and setting: as for `COc1c(O)cc2c(c1O)C(=O)c1c(coc1C)C2=O`, the entry is “inactive”; as for `C[C@@]1(CCC(=O)Nc2c(O)ccc(C(=O)O)c2O)C(=O)C=C[C@]23C[C@H]4C[C@H](O[C@@]4(C)C2)C31` (stereo not given in full), “inactive”.

On to `C=C[C@]1(C)CC[C@@H]([C@H](C)C(=O)CC=C(C)C)O1`, for which the molecule was called inactive.

For the molecule `CC(C)[C@]12CC[C@@]3(C)[C@H](C)CC[C@H](O)[C@@]3(CC1)c1cc3c(cc12)[nH]c1ccccc13`, the molecule was called inactive. For `CO[C@H]1[C@@H](OC(=O)/C(C)=C\[C@@H]2O[C@@H]2[C@H]2O[C@H]2C)[C@H](O)[C@H](OCC23C[C@@H]4[C@H](C)CC[C@H]4C4(C=O)CC2C=C(C(C)C)C34C(=O)O)O[C@@H]1C` (stereo not given in full), the molecule was called inactive.
